Source: PubChem BioAssay (NCATS)
Records with an inconclusive call do not appear. Where a call stands in place of a potency, no number is given. Active and inactive are the calls of the source. Unless noted, calls come from the whole dose curve; as a rule, active = well fitted curve in the direction sought with a large enough effect; inconclusive = small, poorly fitted or top-dose-only effect, or another doubt; inactive = no such curve, though single readings can be large; an effect the other way counts as inactive or inconclusive.

Assays:
[1] = qHTS assay for measurement of the activity of small molecule inhibitors on Zika virus induced Caspase-3 activity in human iPSC derived neural progenitor cells (hNPCs) (AID 1224857); note: nearly all actives have a fitted effect of over 65% in size
In short: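 Percent inhibition of virus-induced caspase-3/7 luminescence (Caspase-Glo), scaled between uninfected cells and Zika-infected cells. hNPCs received compound 1 hr before ZIKV at 2 FFU/cell, with 6 hours infection at 37 C.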

[2] = qHTS assay for measurement of the activity of small molecule inhibitors on Zika virus induced Caspase-3 activity in human astrocytoma cells (AID 1224859)
In short: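 Luminescent caspase-3/7 read-out (30 min reagent, room temperature) in human SNB-19 cells infected 6 h with ZIKV (2 FFU/cell) after 1 h compound pre-incubation; Data were normalised to uninfected and infected wells.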

[3] = qHTS assay to identify small molecule inhibitors of chordoma cells - UCH-1 (AID 1259355); note: nearly all actives have a fitted effect of over 55% in size
In short: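 800 cells/well, overnight attach; compounds pinned at 15 concs, then auranofin/camptothecin/doxorubicin/rubitecan/topotecan combo added; 48hr 37 C, 5% CO2; CellTiter-Glo, 30min RT, luminescence.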

[4] = qHTS assay to identify small molecule inhibitors of chordoma cells - UCH-2 (AID 1259356)
[5] = P-glycoprotein substrates identified in KB-8-5-11 adenocarcinoma cell line, qHTS therapeutic library screen (AID 1346987); note: nearly all actives have a fitted effect of over 65% in size; note: potency is the fitted concentration of half-maximal effect
In short: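 In this qHTS, P-gp-rich KB-8-5-11 cells received library compounds across a concentration range. Viability was quantified by luminescence after 72 h at 37 degree C.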

[6] = Natriuretic polypeptide receptor (hNpr1) antagonism - Pilot counterscreen GloSensor control cell line (AID 1347045; calls by dose curve)
In short: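 HEK293 cGMP-sensor cells; 2% GloSensor reagent 2 h RT; LOPAC compounds in 1:5 titrations 30-50 min; 50 uM SNP 20 min; luminescence pre-read and post-read.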

[7] = target: Atrial natriuretic peptide receptor 1 (Homo sapiens) (UniProt P16066); assay: Natriuretic polypeptide receptor (hNpr1) antagonism - Pilot screen (AID 1347049; calls by dose curve;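 note: HEK293 cells with hNpr1 and GloSensor cGMP luciferase stimulated by 0.1 nM hNppA; agonist-evoked cGMP luminescence read 20 min after hNppA addition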)
Atrial natriuretic peptide receptor 1 (Homo sapiens), sequence (P16066 whole entry, looked up): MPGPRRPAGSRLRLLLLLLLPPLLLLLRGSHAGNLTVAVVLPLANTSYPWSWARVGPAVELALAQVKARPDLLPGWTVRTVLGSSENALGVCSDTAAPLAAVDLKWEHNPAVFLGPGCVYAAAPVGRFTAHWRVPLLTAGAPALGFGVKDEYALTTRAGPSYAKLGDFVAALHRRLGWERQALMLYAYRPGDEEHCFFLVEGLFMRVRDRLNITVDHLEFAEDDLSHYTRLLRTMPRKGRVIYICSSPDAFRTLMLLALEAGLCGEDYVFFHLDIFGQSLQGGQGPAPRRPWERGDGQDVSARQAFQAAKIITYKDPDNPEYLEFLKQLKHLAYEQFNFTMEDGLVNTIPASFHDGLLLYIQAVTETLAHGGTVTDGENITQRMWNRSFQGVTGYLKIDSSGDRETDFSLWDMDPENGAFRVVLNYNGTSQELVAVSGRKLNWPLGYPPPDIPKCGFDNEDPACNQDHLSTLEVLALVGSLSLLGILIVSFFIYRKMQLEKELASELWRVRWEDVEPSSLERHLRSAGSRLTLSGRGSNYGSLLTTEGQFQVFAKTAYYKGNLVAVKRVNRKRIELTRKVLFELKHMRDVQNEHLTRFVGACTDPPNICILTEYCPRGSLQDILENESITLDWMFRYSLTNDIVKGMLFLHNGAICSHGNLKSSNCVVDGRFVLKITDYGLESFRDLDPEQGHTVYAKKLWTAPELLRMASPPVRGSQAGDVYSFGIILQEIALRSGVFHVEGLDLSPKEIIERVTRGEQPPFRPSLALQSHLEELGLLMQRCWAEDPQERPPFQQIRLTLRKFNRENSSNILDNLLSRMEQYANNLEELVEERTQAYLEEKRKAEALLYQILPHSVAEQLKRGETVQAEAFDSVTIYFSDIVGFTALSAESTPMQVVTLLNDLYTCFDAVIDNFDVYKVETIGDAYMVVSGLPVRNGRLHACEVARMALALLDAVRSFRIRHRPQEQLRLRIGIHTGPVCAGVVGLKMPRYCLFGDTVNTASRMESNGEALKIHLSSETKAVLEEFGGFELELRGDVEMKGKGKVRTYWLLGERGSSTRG
In short: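 Receptor antagonism read as cGMP-dependent luminescence in hNpr1/pGS-40F HEK293 cells: pre-read after 30 min compound exposure, post-read 20 min after hNppA agonist at 0.1 nM final, all at room temperature, protected from light; A-71915 titration as control.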

[8] = target: Atrial natriuretic peptide receptor 2 (Homo sapiens) (UniProt P20594); assay: Natriuretic polypeptide receptor (hNpr2) antagonism - Pilot subtype selectivity assay (AID 1347050; calls by dose curve)
Atrial natriuretic peptide receptor 2 (Homo sapiens), sequence (P20594 whole entry, looked up): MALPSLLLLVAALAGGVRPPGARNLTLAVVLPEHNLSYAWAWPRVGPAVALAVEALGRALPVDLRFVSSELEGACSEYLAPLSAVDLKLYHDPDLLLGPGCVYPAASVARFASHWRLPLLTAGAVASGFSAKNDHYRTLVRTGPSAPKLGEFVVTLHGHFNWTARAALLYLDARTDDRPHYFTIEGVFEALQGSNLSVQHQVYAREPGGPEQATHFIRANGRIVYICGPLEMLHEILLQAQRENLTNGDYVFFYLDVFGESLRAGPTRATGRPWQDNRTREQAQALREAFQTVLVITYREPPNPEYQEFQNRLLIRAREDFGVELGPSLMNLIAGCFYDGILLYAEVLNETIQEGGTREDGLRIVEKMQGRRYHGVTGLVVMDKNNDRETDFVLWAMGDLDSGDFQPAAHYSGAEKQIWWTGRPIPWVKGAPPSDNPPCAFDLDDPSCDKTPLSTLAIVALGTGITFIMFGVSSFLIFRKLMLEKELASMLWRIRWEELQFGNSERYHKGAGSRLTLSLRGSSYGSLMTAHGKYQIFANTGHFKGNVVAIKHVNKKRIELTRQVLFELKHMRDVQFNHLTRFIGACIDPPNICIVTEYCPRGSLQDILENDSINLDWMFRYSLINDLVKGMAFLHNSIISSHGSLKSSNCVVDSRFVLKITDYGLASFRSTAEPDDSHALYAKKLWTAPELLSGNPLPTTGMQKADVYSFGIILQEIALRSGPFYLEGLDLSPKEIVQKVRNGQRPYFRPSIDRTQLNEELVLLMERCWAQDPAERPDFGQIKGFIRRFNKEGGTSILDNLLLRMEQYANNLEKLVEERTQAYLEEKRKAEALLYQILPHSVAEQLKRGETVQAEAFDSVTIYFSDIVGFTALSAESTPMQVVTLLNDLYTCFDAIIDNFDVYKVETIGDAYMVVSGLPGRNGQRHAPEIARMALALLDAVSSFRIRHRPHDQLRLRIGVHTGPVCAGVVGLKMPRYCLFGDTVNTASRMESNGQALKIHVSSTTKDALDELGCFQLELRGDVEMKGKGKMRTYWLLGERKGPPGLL
In short: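 Antagonist mode: compounds (LOPAC1280, seven 1:5 dilutions) added 30 min before 1 nM hNppC stimulation of hNpr2-HEK293 cGMP-sensor cells; luminescence read before and 20 min after agonist at ambient temperature.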

[9] = qHTS profiling of the MIPE4 collection as inhibitors of Plasmodium falciparum (HB3) proliferation (AID 743347; call rule not given here); conditions: P. falciparum HB3 in erythrocytes, SYBR Green DNA, 72 h; at 28.5 µM (top of the series)
In short: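 Parasite DNA was quantified by SYBR Green I fluorescence (ex 485, em 535 nm) after overnight lysis in saponin/Triton buffer at room temperature. Cultures at 0.3% parasitemia and 2.5% hematocrit were first exposed to compound for 72 h at 37 C; signals were normalised to artemisinin (0.29 uM) and vehicle wells.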

Row | SMILES | Potency [1] | outcome [2] | Potency [3] | Potency [4] | Potency [5] | outcome [6] | outcome [7] | outcome [8] | growth, % of control [9]
1 | CCOC(=O)[C@@](C)(N)Cc1ccc(O)c(O)c1 | inactive | inactive | inactive | inactive | inactive |  |  |  | 
2 | Cc1cc2c(OCC(CNC(C)(C)C)OC(=O)c3ccccc3)cccc2[nH]1 (stereo not drawn) | inactive | inactive | inactive | inactive | inactive |  |  |  | 
3 | C[C@@H](O)[C@H]1C(=O)N2C(C(=O)O)=C([C@H]3CCCO3)S[C@H]12 | inactive | inactive | inactive | inactive | inactive |  |  |  | 
4 | CN1CCC[C@@H]1CCO[C@](C)(c1ccccc1)c1ccc(Cl)cc1 | inactive | inactive | inactive | inactive | inactive |  |  |  | 
5 | CCN(CC)CCOc1ccccc1C(=O)CCc1ccccc1 | inactive |  | inactive | inactive |  |  |  |  | 
6 | CCOC(=O)[C@H](CCc1ccccc1)N[C@@H](C)C(=O)N1[C@H](C(=O)O)C[C@H]2CCCC[C@@H]21 | inactive | inactive | inactive | inactive | inactive | inactive | inactive | inactive | 
7 | CC(C)CCCC(C)N (stereo not drawn) | inactive | inactive | inactive | inactive | inactive |  |  |  | 
8 | CCOC(=O)Nc1ccc2c(c1)N(C(=O)CCN1CCOCC1)c1ccccc1S2 | inactive | inactive | inactive | inactive | inactive |  |  |  | 41.6%
9 | CN(CCCN1c2ccccc2CCc2ccccc21)CC(=O)c1ccc(Cl)cc1 | inactive |  | inactive | inactive |  |  |  |  | 
10 | CN=C(N)NCCC[C@H](N)C(=O)O | inactive | inactive | inactive | inactive | inactive | inactive | inactive | inactive | 
11 | CC(C)(Cc1c[nH]c2ccccc12)NCC(O)COc1ccccc1C#N (stereo not drawn) | inactive | inactive | inactive | inactive | inactive |  |  |  | 
12 | C#C[C@]1(OC(C)=O)CC[C@H]2[C@@H]3CCC4=C/C(=N/O)CC[C@@H]4[C@H]3CC[C@@]21CC | inactive | inactive | inactive | inactive | 6.51 µM (active) |  |  |  | 
